From PubChem BioAssay
Calls of active or inactive are those of the source.

What was measured:
[1] = test system: PRMT1 (protein arginine N-methyltransferase 1); experiment: small molecules binding arginine methyltransferase PRMT1 – biochemical, small-molecule microarray, 635 nm fluorescence, primary screen (AID 1088); settings: higher = more signal;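 note: binding of Prmt1 protein to compounds spotted on small-molecule microarray slides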
[2] = growth effects on S. cerevisiae YJM789 – YJM789 clinical isolate, OD600, 24 h, basal, primary screen (AID 1089); settings: higher = more signal, called active from +8 up or from −8 down;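 note: growth of clinical yeast isolate S. cerevisiae YJM 789 seeded 1000 cells per well; test concentration not given here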
[3] = S. pombe growth modifiers, basal conditions – strain 972, OD600, 24 h, no modulator, primary screen (AID 1090);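 note: basal condition with compound alone and no growth modifier present; test concentration not given here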; settings: S. pombe 972 growth, higher = more signal, called active from +8 up or from −8 down
[4] = budding yeast growth modifiers under rapamycin – strain BY4716, OD600, 96 h, primary screen (AID 1091); note: test concentration not given here; settings: S. cerevisiae BY4716 + rapamycin, higher = more signal, called active from +8 up or from −8 down
[5] = target: Torsin-1A-interacting protein 2 (Homo sapiens) (UniProt Q8NFQ8); experiment: small molecules binding lysate-expressed LULL1 – cell lysate, human LULL1 lysate, 635/667 nm fluorescence, primary screen (AID 1092); settings: small-molecule microarray, hLULL1 lysate binding, 635 nm fluorescence; higher = more signal;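 note: probe is lysate of COS7 cells overexpressing human LULL1; score merges per-feature 667 nm fluorescence with signal-to-noise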
Torsin-1A-interacting protein 2 (Homo sapiens), sequence (Q8NFQ8 whole entry, looked up): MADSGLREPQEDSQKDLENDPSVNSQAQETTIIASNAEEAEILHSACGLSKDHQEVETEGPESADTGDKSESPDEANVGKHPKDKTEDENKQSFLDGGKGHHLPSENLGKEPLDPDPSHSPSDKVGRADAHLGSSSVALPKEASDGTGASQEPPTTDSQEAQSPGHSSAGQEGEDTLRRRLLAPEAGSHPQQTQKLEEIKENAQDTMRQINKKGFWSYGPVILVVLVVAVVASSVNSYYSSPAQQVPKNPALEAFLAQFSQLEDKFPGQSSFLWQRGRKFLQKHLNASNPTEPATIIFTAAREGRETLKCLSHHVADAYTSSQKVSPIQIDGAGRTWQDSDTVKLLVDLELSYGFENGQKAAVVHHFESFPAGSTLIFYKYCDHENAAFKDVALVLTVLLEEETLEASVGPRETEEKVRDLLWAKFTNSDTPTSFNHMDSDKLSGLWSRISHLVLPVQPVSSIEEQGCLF

[6] = optical density change of DRC41 E. coli – strain DRC41, OD650, 24 h, E. coli filamentation project, primary screen (AID 1093);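 note: MC1000 strain lacking acrAB efflux and sulA so SOS filamentation is blocked; test concentration not given here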; settings: E. coli DRC41 growth, higher = more signal, called active from +8 up or from −8 down
[7] = probe aLefty2 binding to arrayed compounds – biochemical, biotinylated probe, 635/667 nm fluorescence, primary screen (AID 1094); settings: small-molecule microarray, higher = more signal;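 note: score merges spot fluorescence near 667 nm with spot signal-to-noise ratio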
[8] = test system: Noggin (protein binding on small-molecule microarray); experiment: small molecules binding Noggin protein – biochemical, 635/667 nm fluorescence, primary screen (AID 1095); settings: 635 nm fluorescence, higher = more signal;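 note: score merges 667 nm feature fluorescence with signal to noise over triplicate slides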
[9] = target: Neurogenic locus notch homolog protein 3 (Homo sapiens) (UniProt Q9UM47); experiment: small molecules binding NOTCH3 protein – biochemical, 635/667 nm fluorescence, primary screen (AID 1096); settings: small-molecule microarray, 635 nm fluorescence, higher = more signal
Neurogenic locus notch homolog protein 3 (Homo sapiens), sequence (Q9UM47 whole entry, looked up): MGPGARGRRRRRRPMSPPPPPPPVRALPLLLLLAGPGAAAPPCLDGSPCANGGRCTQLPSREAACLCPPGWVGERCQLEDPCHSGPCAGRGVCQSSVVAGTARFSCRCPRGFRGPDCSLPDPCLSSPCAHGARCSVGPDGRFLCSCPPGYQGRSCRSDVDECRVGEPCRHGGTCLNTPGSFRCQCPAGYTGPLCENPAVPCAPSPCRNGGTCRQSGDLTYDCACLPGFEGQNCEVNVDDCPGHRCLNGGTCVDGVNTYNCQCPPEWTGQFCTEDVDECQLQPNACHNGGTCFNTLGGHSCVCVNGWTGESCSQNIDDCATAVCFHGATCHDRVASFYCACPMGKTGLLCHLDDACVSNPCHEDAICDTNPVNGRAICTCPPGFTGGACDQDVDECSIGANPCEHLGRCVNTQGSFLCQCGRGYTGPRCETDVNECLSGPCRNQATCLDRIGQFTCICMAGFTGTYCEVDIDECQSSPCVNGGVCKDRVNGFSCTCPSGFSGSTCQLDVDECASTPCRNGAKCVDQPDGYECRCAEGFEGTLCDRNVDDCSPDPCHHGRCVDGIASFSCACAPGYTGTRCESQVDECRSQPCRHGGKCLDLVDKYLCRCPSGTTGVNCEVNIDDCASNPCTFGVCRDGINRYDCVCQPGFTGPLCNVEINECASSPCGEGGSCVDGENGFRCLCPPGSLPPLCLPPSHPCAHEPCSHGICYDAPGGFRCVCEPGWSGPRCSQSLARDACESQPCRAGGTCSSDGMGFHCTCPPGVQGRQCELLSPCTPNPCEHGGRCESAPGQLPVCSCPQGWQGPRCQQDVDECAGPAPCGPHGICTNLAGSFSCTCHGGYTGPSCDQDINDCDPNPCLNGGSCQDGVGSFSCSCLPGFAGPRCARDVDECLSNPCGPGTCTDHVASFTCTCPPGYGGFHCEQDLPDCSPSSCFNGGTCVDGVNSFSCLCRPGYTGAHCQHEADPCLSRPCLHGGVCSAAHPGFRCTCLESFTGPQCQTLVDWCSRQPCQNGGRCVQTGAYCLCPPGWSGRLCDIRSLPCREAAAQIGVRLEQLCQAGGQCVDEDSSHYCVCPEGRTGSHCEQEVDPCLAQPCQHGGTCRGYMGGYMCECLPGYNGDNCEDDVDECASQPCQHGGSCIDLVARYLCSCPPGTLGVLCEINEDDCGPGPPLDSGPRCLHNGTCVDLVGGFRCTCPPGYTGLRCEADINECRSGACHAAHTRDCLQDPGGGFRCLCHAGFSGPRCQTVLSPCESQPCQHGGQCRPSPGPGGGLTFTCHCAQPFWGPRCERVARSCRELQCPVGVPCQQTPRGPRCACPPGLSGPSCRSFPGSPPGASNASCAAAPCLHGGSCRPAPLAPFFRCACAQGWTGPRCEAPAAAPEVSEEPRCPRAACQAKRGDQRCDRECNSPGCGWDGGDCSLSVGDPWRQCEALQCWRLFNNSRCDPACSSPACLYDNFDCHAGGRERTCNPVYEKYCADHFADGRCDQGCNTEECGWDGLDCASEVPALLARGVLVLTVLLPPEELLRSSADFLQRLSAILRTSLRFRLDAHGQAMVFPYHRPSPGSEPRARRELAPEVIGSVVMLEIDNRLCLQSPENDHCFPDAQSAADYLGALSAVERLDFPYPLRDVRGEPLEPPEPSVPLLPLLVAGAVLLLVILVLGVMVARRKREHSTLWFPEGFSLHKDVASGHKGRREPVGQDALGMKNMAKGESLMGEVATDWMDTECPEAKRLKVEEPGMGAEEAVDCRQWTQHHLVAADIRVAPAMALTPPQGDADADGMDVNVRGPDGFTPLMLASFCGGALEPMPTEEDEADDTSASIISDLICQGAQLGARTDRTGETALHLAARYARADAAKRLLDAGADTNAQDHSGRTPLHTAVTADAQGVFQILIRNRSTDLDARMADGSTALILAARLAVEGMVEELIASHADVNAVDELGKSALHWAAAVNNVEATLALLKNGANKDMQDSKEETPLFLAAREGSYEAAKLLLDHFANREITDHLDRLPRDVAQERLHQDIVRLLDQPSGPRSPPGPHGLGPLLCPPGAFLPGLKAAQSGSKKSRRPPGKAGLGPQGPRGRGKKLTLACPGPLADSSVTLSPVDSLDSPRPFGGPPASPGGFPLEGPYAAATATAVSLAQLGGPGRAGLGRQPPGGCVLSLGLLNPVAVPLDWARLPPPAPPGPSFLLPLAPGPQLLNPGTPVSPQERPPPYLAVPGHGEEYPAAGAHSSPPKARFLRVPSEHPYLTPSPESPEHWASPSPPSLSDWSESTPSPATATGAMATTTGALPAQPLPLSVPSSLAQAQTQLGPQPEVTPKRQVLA

[10] = probe aEGFR binding to arrayed compounds – biochemical, biotinylated probe, 635/667 nm fluorescence, primary screen (AID 1097); settings: small-molecule microarray, higher = more signal;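 note: probe is a biotinylated anti-EGFR antibody binding compounds printed on slides; score combines fluorescence near 667 nm and signal to noise of each spot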
[11] = test system: Plasmodium falciparum Sir2 (PF13_0152, Sir2A); experiment: Plasmodium falciparum Sir2A binding compounds – biochemical, small-molecule microarray, 635 nm fluorescence, primary screen (AID 1098); settings: fluorescence 635 nm, higher = more signal;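 note: score merges spot fluorescence intensity with its signal-to-noise ratio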
[12] = probe aDKK1 binding to arrayed compounds – biochemical, biotinylated probe, 635/667 nm fluorescence, primary screen (AID 1099); settings: small-molecule microarray, higher = more signal;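 note: score merges 667nm spot fluorescence with signal to noise across triplicate slides; reference of the scale not given here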
[13] = probe aCHRDL2 binding to arrayed compounds – biochemical, biotinylated probe, 635/667 nm fluorescence, primary screen (AID 1100); settings: small-molecule microarray, higher = more signal
[14] = change in splice reporter luminescence, either direction, cell-based, HEK293, spliceosome inhibition project, primary screen (AID 1101); settings: HEK293 splicing luciferase reporter, 24 h, higher = more signal, called active from +8 up or from −8 down;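 note: HEK293 cells carrying a splicing-competent luciferase reporter gene; test concentration not given here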
[15] = target: Fibroblast growth factor 10 (Homo sapiens) (UniProt O15520); experiment: compounds binding fibroblast growth factor 10 – biochemical, small-molecule microarray, 635 nm fluorescence, primary screen (AID 1102); settings: FGF10 binding, fluorescence 635 nm, higher = more signal
Fibroblast growth factor 10 (Homo sapiens), sequence (O15520 whole entry, looked up): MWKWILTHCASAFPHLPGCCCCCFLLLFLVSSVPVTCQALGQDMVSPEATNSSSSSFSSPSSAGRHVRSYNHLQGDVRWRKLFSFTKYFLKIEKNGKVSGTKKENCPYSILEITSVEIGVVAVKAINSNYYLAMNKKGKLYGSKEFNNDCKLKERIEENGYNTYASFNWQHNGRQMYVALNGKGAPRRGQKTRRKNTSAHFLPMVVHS

[16] = test system: glycogen synthase kinase-3 (GSK3A per assay name; protocol says GSK3B); experiment: compounds binding glycogen synthase kinase-3 – biochemical, small-molecule microarray, 635 nm fluorescence, GSK3A, primary screen (AID 1103); settings: fluorescence 635 nm, higher = more signal; note: the record names both GSK3A and GSK3B
[17] = target: Epidermal growth factor receptor (Homo sapiens) (UniProt P00533); experiment: compounds binding epidermal growth factor receptor – biochemical, small-molecule microarray, 635 nm fluorescence, primary screen (AID 1104); settings: EGFR binding, higher = more signal;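 note: score merges 667 nm emission intensity with spot signal to noise over triplicate slides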
Epidermal growth factor receptor (Homo sapiens), sequence (P00533 whole entry, looked up): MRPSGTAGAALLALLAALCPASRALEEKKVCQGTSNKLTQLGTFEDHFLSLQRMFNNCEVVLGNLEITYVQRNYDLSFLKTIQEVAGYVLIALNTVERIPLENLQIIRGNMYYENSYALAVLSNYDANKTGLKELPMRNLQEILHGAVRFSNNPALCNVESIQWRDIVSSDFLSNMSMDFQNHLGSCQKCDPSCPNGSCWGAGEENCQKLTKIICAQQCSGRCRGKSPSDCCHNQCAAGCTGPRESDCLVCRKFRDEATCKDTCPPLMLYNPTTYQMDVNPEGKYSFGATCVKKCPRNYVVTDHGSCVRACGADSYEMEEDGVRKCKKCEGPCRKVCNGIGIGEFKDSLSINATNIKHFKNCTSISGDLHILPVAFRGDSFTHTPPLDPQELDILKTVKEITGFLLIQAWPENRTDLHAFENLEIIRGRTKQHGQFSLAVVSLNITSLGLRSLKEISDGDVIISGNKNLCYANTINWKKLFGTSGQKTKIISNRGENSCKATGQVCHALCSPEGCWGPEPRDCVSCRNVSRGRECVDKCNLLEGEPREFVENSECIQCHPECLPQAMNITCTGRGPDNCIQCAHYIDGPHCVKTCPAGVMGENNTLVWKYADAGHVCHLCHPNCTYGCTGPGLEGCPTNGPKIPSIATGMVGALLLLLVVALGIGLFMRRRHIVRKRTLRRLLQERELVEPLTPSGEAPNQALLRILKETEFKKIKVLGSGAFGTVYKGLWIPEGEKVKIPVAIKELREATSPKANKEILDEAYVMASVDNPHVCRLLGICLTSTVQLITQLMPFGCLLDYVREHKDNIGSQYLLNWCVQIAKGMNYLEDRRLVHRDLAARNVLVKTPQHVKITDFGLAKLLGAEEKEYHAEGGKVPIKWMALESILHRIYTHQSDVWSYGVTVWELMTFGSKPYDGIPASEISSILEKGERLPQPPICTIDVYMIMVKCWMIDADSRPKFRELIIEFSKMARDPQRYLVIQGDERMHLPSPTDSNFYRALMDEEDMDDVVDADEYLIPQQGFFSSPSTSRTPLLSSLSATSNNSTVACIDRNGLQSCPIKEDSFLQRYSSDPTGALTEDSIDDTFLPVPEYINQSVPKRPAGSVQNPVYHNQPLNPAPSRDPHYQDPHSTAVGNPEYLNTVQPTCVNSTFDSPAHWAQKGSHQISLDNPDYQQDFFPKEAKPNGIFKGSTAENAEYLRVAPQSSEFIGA

[18] = target: Follistatin-related protein 3 (Homo sapiens) (UniProt O95633); experiment: compounds binding follistatin-related protein 3 – biochemical, small-molecule microarray, 635 nm fluorescence, primary screen (AID 1105); settings: FSTL3 binding, higher = more signal;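 note: score merges emission near 667 nm and signal to noise per printed spot across three slides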
Follistatin-related protein 3 (Homo sapiens), sequence (O95633 whole entry, looked up): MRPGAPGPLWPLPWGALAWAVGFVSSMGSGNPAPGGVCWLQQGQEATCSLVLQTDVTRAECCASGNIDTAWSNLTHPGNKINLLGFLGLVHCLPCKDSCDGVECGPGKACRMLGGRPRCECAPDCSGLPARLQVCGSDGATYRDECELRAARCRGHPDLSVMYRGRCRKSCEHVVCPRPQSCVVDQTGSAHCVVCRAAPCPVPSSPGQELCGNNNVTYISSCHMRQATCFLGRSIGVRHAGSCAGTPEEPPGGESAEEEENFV

[19] = target: Dickkopf-related protein 1 (Homo sapiens) (UniProt O94907); experiment: small molecules binding DKK1 protein – biochemical, small-molecule microarray, 635 nm fluorescence scan, primary screen (AID 1106); settings: higher = more signal;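 note: score merges emission near 667 nm with signal to noise over three replicate slides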
Dickkopf-related protein 1 (Homo sapiens), sequence (O94907 whole entry, looked up): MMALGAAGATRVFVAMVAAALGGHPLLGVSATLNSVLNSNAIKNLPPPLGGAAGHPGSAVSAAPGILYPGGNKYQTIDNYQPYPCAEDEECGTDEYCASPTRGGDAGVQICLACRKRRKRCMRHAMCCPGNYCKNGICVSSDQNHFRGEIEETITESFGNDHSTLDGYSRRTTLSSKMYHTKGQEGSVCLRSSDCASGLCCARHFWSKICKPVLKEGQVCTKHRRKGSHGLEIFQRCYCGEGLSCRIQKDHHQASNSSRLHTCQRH

[20] = test system: Inhibin beta A chain (activin A); experiment: small molecules binding activin A – biochemical, small-molecule microarray, 635 nm fluorescence scan, primary screen (AID 1107); settings: INHBA, higher = more signal;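 note: mouse activin A protein probed at 4.33 µg/mL on printed slides; score merges bound-protein fluorescence near 667 nm with spot signal-to-noise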

| Structure (SMILES) | composite z-score [1] | z-score [2] | z-score [3] | z-score [4] | composite z-score [5] | z-score [6] | composite z-score [7] | composite z-score [8] | composite z-score [9] | composite z-score [10] | composite z-score [11] | composite z-score [12] | composite z-score [13] | z-score [14] | composite z-score [15] | composite z-score [16] | composite z-score [17] | composite z-score [18] | composite z-score [19] | composite z-score [20] |
| --- | --- | --- | --- | --- | --- | --- | --- | --- | --- | --- | --- | --- | --- | --- | --- | --- | --- | --- | --- | --- |
| OCCCC1=CC(C2CC2)N(Cc2cccc(OC(F)(F)F)c2)CC1 (stereo not given) | 0.352 | -2.88 (inactive) | -2.33 (inactive) | -1.72 (inactive) | 0.25 | -0.454 (inactive) | -0.264 | -0.177 | -0.477 | -0.157 | 1.13 | -0.454 | -0.286 | 0.0563 (inactive) | -0.963 | -0.798 | -0.651 | -0.556 | 0.161 | 0.526 |
| C=CCOC(=O)[C@H]1[C@@H]2C(=O)O[C@@H](c3ccccc3)[C@@H](c3ccccc3)N2[C@@H](c2ccc(OCCOC(=O)[C@@H]3C[C@@H]4C(=O)N5CCC[C@H]5C(=O)N4[C@@H]3c3cccc(OCCO)c3)cc2)[C@]12C(=O)Nc1ccc(I)cc12 | 1.56 | 0.151 (inactive) | 1.04 (inactive) | 2.23 (inactive) | 2.09 | -0.443 (inactive) | -0.117 | 1.86 | 1.08 | 0.0032 | 1.59 | -0.214 | -0.158 | 0.0567 (inactive) | 1.42 | 1.15 | 0.702 | 1.39 | 1.2 | 0.76 |
| CC(C)[C@@H](C(=O)O)n1cc(C2(O)CCCCC2)nn1 | 0.629 | -0.791 (inactive) | 0.462 (inactive) | -1.12 (inactive) | 1.02 | 0.616 (inactive) | -0.132 | 0.731 | 1.05 | -0.02 | 0.221 | -0.184 | -0.55 | -0.291 (inactive) | 0.928 | 1.09 | 0.15 | 0.457 | 0.301 | -0.352 |
| CCCCC(=C=CC[C@H](O)c1cccc(OCCO)c1)C[C@H](O)c1ccccn1 | 0.483 | -1.2 (inactive) | -1.12 (inactive) | -1.68 (inactive) | -0.639 | 1.34 (inactive) | -0.165 | 0.395 | -0.153 | -0.13 | 0.827 | -0.218 | -0.302 | -2.17 (inactive) | 0.453 | -0.364 | 0.0715 | 0.0048 | 0.296 | 0.434 |
| COCCCNC(=O)[C@@]1(Sc2ccc(C)cc2)CC(=O)N(Cc2ccccc2Cl)[C@@H]1c1ccc(CO)cc1 | 1.54 | -0.15 (inactive) | -0.429 (inactive) | -0.439 (inactive) | 2.74 | -1.29 (inactive) | 0.0112 | 1.05 | 1.12 | -0.0874 | 1.36 | 0.0942 | 0.0166 | -0.87 (inactive) | 0.977 | 0.56 | 0.491 | 1.36 | 0.553 | 0.595 |
| C=CC[C@]1(C(N)=O)N=C(c2ccc(OCCCO)cc2)O[C@H]1c1ccccc1 | 0.243 | -0.52 (inactive) | -0.0257 (inactive) | -0.953 (inactive) | 2.17 | 0.0588 (inactive) | 0.0493 | 0.201 | -0.674 | -0.165 | 1.3 | 0.351 | 1.11 | 0.27 (inactive) | -0.304 | -0.195 | -1.03 | -0.882 | -0.539 | 1.08 |
| C=CCN1C(=O)[C@]2(Cc3ccccc3)N=C(c3ccc(OCCCO)cc3)O[C@@H]2c2ccccc21 | 1.53 | 0.331 (inactive) | -0.694 (inactive) | 1.46 (inactive) | 3.13 | 0.482 (inactive) | 0.295 | 1.2 | 1.15 | 0.133 | 1.16 | 0.0729 | 0.795 | -1.37 (inactive) | 0.755 | 1.27 | 0.781 | 0.878 | 0.547 | 1.13 |
| CC(=O)Nc1cc(Br)ccc1C(=O)NCc1ccccc1 | 0.717 | -1.76 (inactive) | -6.28 (inactive) | -1.98 (inactive) | 2.06 | 0.0591 (inactive) | -0.0778 | -0.0557 | 0.199 | -0.111 | 0.695 | -0.0601 | 0.416 | -0.508 (inactive) | -0.158 | 0.0021 | -0.274 | -0.187 | -0.221 | 0.305 |
| C=CC[C@]1(C(N)=O)COC(c2ccc(OCCCO)cc2)=N1 | 0.322 | 0.924 (inactive) | -1.09 (inactive) | -1.09 (inactive) | 1.38 | 1.27 (inactive) | 0.301 | 0.27 | -0.769 | -0.139 | -0.171 | -0.145 | 0.381 | -0.359 (inactive) | 0.577 | -0.557 | 0.0704 | -0.235 | -0.314 | 0.927 |
| COc1ccc([C@H]2C[C@H]3C(Br)=C[C@@]2(CO)C(=O)[C@]32CO2)cc1 | -0.855 | -0.658 (inactive) | -3.35 (inactive) | 0.241 (inactive) | -0.274 | -0.687 (inactive) | 0.0395 | -0.472 | -0.534 | -0.0799 | -0.194 | -0.118 | 0.565 | -0.206 (inactive) | -0.0884 | -0.516 | 0.197 | -0.387 | -0.198 | 1.32 |
